Measurements as given in publication PMC7862700, “An all-to-all approach to the identification of sequence-specific readers for epigenetic DNA modifications on cytosine”.

Columns and labels:
Experiment in all cases: DAPPL (digital affinity profiling via proximity ligation, sequencing); 10 mM Tris-HCl pH 7.5, 50 mM NaCl, 1 mM DTT, 4% glycerol, room temperature, 30 min; GST-TFs on glutathione beads, 16-mer random dsDNA library, 0.1% formaldehyde crosslink after washing; high values mean tight binding
Conditions in all cases: protein: recombinant; tags: N-terminal GST; dsDNA, one strand shown
[1] = molecular target: T1, FLI1 (Homo sapiens, UniProt Q01543 1-452)
T1 sequence: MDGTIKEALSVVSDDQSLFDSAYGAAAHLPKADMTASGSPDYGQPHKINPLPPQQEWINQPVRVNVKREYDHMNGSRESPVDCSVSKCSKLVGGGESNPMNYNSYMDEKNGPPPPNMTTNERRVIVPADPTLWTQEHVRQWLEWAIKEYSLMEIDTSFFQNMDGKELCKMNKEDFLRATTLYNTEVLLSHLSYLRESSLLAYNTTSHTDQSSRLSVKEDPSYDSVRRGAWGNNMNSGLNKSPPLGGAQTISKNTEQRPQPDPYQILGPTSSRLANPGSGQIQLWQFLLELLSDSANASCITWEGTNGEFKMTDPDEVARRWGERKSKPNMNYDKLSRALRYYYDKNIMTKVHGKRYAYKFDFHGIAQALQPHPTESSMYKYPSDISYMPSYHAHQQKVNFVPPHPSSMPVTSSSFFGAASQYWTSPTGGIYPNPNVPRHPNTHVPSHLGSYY
In short: (§1)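 Human transcription factors fused to GST were expressed in yeast, captured on glutathione beads, given DNA barcodes and pooled with a GST-only negative control. Pools were incubated with 200 nmole of a 16-mer random double-stranded DNA library in Tris/NaCl/DTT/glycerol buffer at room temperature for 30 min. They were then washed, crosslinked with 0.1% formaldehyde, proximity-ligated (BsaI/T4 ligase, 1 h, 37 °C), PCR-amplified and sequenced on an Illumina NextSeq500. Binding signal is each 6-mer's read frequency for a factor divided by its frequency for the GST control.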

[2] = molecular target: T2, ELK1 (Homo sapiens, UniProt P19419 1-428)
T2 sequence: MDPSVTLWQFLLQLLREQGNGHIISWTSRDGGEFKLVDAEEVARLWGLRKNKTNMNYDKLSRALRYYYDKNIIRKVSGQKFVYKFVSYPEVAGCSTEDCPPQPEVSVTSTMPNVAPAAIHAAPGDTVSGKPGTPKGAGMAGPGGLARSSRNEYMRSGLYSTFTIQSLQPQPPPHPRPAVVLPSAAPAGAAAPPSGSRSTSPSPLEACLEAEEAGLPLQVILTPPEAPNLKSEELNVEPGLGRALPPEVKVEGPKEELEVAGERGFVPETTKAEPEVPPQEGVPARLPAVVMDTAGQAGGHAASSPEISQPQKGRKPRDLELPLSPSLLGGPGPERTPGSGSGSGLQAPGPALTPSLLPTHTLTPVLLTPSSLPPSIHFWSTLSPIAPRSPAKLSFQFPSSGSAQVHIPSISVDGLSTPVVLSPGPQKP
In short: as §1

[3] = molecular target: T3, GABPA (Homo sapiens, UniProt Q06546 1-454)
T3 sequence: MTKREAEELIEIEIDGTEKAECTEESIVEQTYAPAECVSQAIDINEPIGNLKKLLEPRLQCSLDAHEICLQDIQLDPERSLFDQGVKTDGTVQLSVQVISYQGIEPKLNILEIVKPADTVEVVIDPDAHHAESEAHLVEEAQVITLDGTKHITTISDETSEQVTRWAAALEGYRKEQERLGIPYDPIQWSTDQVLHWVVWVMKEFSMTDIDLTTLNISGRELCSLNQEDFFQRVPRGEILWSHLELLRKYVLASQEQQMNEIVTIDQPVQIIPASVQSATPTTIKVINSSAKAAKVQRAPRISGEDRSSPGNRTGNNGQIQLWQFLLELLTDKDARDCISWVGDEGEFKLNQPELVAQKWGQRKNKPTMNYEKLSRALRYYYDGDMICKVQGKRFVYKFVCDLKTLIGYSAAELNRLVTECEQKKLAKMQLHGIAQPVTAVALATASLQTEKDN
In short: as §1

[4] = molecular target: T4, ERG (Homo sapiens, UniProt P11308 1-479)
T4 sequence: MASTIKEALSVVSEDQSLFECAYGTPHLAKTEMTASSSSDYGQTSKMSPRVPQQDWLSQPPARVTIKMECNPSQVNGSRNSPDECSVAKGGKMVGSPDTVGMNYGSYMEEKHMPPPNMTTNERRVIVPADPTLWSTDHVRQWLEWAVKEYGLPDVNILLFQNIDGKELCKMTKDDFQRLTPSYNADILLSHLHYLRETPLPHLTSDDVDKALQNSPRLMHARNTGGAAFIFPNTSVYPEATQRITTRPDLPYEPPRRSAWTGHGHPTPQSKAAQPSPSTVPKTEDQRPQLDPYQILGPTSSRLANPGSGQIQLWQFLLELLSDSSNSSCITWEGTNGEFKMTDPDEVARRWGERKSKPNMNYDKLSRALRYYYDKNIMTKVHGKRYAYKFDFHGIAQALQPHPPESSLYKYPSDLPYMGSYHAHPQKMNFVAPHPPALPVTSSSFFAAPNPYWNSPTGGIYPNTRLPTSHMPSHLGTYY
In short: as §1

[5] = molecular target: ELF1 (Homo sapiens, UniProt P32519 1-619)
In short: as §1

[6] = molecular target: T5, EHF (Homo sapiens, UniProt Q9NZC4 1-300)
T5 sequence: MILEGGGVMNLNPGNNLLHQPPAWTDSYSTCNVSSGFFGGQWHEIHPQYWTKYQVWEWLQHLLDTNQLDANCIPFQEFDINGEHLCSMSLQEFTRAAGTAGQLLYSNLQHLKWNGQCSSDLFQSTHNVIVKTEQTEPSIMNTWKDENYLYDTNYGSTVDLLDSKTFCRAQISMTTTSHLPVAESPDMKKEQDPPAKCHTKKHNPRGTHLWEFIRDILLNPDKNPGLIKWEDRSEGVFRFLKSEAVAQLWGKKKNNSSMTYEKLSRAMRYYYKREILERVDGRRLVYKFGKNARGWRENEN
In short: as §1

[7] = molecular target: SPI1 (Homo sapiens, UniProt P17947 1-270)
In short: as §1

[8] = molecular target: SPIB (Homo sapiens, UniProt Q01892 1-262)
In short: as §1

[9] = molecular target: T6, ELK3 (Homo sapiens, UniProt P41970 1-407)
T6 sequence: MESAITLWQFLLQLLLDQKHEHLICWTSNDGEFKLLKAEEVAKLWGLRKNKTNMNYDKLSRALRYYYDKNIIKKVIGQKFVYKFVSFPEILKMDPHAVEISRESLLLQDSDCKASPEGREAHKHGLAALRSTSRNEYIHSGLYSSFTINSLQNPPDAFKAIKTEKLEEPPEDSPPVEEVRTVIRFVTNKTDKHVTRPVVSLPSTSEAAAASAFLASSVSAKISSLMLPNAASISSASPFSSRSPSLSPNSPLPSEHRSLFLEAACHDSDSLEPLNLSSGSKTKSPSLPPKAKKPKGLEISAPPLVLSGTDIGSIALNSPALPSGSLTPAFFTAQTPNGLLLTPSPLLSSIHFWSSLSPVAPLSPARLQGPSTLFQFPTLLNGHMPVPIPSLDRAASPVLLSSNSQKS
In short: as §1

Chain of SPIB (Q01892 whole entry): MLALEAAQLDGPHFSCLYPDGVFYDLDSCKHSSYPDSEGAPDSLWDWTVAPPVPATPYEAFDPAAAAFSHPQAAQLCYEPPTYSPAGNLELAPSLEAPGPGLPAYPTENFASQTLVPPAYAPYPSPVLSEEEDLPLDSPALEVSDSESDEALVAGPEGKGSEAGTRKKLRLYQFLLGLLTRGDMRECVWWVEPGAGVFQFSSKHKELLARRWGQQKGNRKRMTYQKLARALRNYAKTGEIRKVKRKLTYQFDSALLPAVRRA
Chain of ELF1 (P32519 whole entry): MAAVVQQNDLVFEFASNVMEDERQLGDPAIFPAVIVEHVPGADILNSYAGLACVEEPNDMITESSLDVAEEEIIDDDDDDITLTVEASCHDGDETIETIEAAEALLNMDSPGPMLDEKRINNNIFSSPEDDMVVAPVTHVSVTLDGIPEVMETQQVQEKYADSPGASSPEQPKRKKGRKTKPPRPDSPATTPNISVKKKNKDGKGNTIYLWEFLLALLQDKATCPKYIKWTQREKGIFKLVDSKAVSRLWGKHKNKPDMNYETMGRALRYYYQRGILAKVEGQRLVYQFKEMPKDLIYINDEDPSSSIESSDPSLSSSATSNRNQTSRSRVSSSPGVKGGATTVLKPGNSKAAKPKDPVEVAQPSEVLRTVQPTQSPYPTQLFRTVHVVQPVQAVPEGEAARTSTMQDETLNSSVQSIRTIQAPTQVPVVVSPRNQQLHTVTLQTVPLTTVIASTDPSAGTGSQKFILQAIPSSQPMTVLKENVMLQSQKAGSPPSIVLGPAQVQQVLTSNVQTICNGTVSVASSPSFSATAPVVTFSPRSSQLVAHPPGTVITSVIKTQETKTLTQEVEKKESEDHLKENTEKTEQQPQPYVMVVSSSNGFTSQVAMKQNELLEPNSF

Sequence | binding signal [1] | binding signal [2] | binding signal [3] | binding signal [4] | binding signal [5] | binding signal [6] | binding signal [7] | binding signal [8] | binding signal [9]
AAAAAC | 1.31 fold enrichment (6-mer frequency, TF over GST control) | 1.12 fold enrichment (6-mer frequency, TF over GST control) | 1.26 fold enrichment (6-mer frequency, TF over GST control) | 1.26 fold enrichment (6-mer frequency, TF over GST control) | 1.23 fold enrichment (6-mer frequency, TF over GST control) | 1.28 fold enrichment (6-mer frequency, TF over GST control) | 1.46 fold enrichment (6-mer frequency, TF over GST control) | 1.24 fold enrichment (6-mer frequency, TF over GST control) | 1.31 fold enrichment (6-mer frequency, TF over GST control)
CAACTA | 1.24 fold enrichment (6-mer frequency, TF over GST control) | 1.31 fold enrichment (6-mer frequency, TF over GST control) | 1.37 fold enrichment (6-mer frequency, TF over GST control) | 1.3 fold enrichment (6-mer frequency, TF over GST control) | 1.38 fold enrichment (6-mer frequency, TF over GST control) | 1.27 fold enrichment (6-mer frequency, TF over GST control) | 1.28 fold enrichment (6-mer frequency, TF over GST control) | 1.24 fold enrichment (6-mer frequency, TF over GST control) | 1.25 fold enrichment (6-mer frequency, TF over GST control)
TGGCAC | 1.19 fold enrichment (6-mer frequency, TF over GST control) | 1.23 fold enrichment (6-mer frequency, TF over GST control) | 1.15 fold enrichment (6-mer frequency, TF over GST control) | 1.27 fold enrichment (6-mer frequency, TF over GST control) | 1.09 fold enrichment (6-mer frequency, TF over GST control) | 1.26 fold enrichment (6-mer frequency, TF over GST control) | 1.14 fold enrichment (6-mer frequency, TF over GST control) | 1.18 fold enrichment (6-mer frequency, TF over GST control) | 1.17 fold enrichment (6-mer frequency, TF over GST control)
ATGTAG | 1.05 fold enrichment (6-mer frequency, TF over GST control) | 1.03 fold enrichment (6-mer frequency, TF over GST control) | 1.04 fold enrichment (6-mer frequency, TF over GST control) | 1.01 fold enrichment (6-mer frequency, TF over GST control) | 1.09 fold enrichment (6-mer frequency, TF over GST control) | 1.07 fold enrichment (6-mer frequency, TF over GST control) | 1 fold enrichment (6-mer frequency, TF over GST control) | 1.01 fold enrichment (6-mer frequency, TF over GST control) | 1.05 fold enrichment (6-mer frequency, TF over GST control)
CCTGCG | 1.27 fold enrichment (6-mer frequency, TF over GST control) | 1.34 fold enrichment (6-mer frequency, TF over GST control) | 1.39 fold enrichment (6-mer frequency, TF over GST control) | 1.27 fold enrichment (6-mer frequency, TF over GST control) | 1.38 fold enrichment (6-mer frequency, TF over GST control) | 1.31 fold enrichment (6-mer frequency, TF over GST control) | 1.23 fold enrichment (6-mer frequency, TF over GST control) | 1.35 fold enrichment (6-mer frequency, TF over GST control) | 1.22 fold enrichment (6-mer frequency, TF over GST control)
CCGACA | 1.2 fold enrichment (6-mer frequency, TF over GST control) | 1.18 fold enrichment (6-mer frequency, TF over GST control) | 1.11 fold enrichment (6-mer frequency, TF over GST control) | 1.29 fold enrichment (6-mer frequency, TF over GST control) | 1.27 fold enrichment (6-mer frequency, TF over GST control) | 1.21 fold enrichment (6-mer frequency, TF over GST control) | 1.24 fold enrichment (6-mer frequency, TF over GST control) | 1.25 fold enrichment (6-mer frequency, TF over GST control) | 1.16 fold enrichment (6-mer frequency, TF over GST control)
TCCGTT | 1.44 fold enrichment (6-mer frequency, TF over GST control) | 1.61 fold enrichment (6-mer frequency, TF over GST control) | 1.42 fold enrichment (6-mer frequency, TF over GST control) | 1.68 fold enrichment (6-mer frequency, TF over GST control) | 1.34 fold enrichment (6-mer frequency, TF over GST control) | 1.4 fold enrichment (6-mer frequency, TF over GST control) | 1.53 fold enrichment (6-mer frequency, TF over GST control) | 1.53 fold enrichment (6-mer frequency, TF over GST control) | 1.54 fold enrichment (6-mer frequency, TF over GST control)
CCCCTG | 1.22 fold enrichment (6-mer frequency, TF over GST control) | 1.23 fold enrichment (6-mer frequency, TF over GST control) | 1.26 fold enrichment (6-mer frequency, TF over GST control) | 1.18 fold enrichment (6-mer frequency, TF over GST control) | 1.22 fold enrichment (6-mer frequency, TF over GST control) | 1.17 fold enrichment (6-mer frequency, TF over GST control) | 1.25 fold enrichment (6-mer frequency, TF over GST control) | 1.1 fold enrichment (6-mer frequency, TF over GST control) | 1.27 fold enrichment (6-mer frequency, TF over GST control)
